Rows were chosen to be rich in hits. Some 12% of all compounds tested hit in one or more screens of this group.
LASV entry inh: blocks Lassa virus binding to or entry into cells. AID 540256. Potency, µM (titrated, usually from 37.9 µM), for inactives: top-dose activity change, negative = inhibition, most hits filed as inhibitors. Lassa virus pseudotype entry inhibition, cell reporter. actives 1.2% (n = 300,000); calls by dose curve; tested in HEK293 cells; further: potency means the concentration at half of the fitted maximal effect; on the % scale 0 is the no-effect control and ±100 the full control effect; nearly all actives have a fitted effect of over 50% in size
Marburg entry inh: blocks Marburg virus binding to or entry into cells | Marburg virus pseudotyped entry inhibition, cell reporter | Potency, µM (top dose mostly 37.8 µM), without a hit: at the highest dose activity change, negative = inhibition, most hits filed as inhibitors | actives 1.8% (n = 300,000) | AID 540276; calls by dose curve; tested in HEK293 cells; further: potency means the concentration at half of the fitted maximal effect; on the % scale 0 is the no-effect control and ±100 the full control effect
Shiga inhibitor: Shiga toxin inhibition. actives 9.2% (n = 290,000). AID 2315. Vero cells, Shiga toxin protein synthesis inhibition reporter. inhibition, % at 38.7 µM; in the data active means inhibition mostly above about 28%, no sharp cut-off; inactive means mostly below about 43%; further: 0% is about no effect
CHX counter: affects cycloheximide protein synthesis inhibition readout, counter-screen. cell reporter, cycloheximide protein synthesis inhibition counterscreen. max response, %. actives 12% (n = 300,000). AID 2314; in the data active means max response mostly above about 13%, no sharp cut-off; inactive means mostly below about 14%; further: read at 38.3 µM for the half of the compounds with a filed dose; 0% is about no effect
* = called active by the depositor; ! = not confirmed by another sample; [ ] = remark or other dose.

For COC(=O)CC=C[C@@H](C)[C@@H](C=NOC[C@@H](O)COCc1ccco1)NS(=O)(=O)c1ccc(C)cc1 the results were Marburg entry inh 21%[14.2 µM].
For Cc1ccc(N2C(=O)N3[C@H](c4ccc(F)cc4)[C@@H]4C(=O)N(C5CCCCC5)C(=O)[C@@H]4[C@]3(C)C2=O)cc1 the results were Shiga inhibitor -1 and CHX counter 1.
For COC(=O)c1cccc(CN2C(=O)SC(Nc3ccccc3C)C2=O)c1 (stereo unspecified) the results were LASV entry inh -8%[46.1 µM] and Marburg entry inh -2%[46.1 µM].
For Cc1cccc(-c2noc(CSc3ccccc3)n2)c1 the results were LASV entry inh -26%, Marburg entry inh 12%, Shiga inhibitor 67* and CHX counter 44*.
CCOc1ccccc1CNC(=O)c1ccc2nc(Cc3ccc(OC)cc3)oc2c1 was read as LASV entry inh -20%[46.1 µM].
`COc1cccc(C(=O)Nc2ccc3c(C)cc(=O)oc3c2)c1` gave Shiga inhibitor 115* and CHX counter 62*.
Cc1ccccc1-n1c(-c2csc(C)c2C)n[nH]c1=S was read as LASV entry inh 13%, Marburg entry inh inconclusive, Shiga inhibitor 46* and CHX counter 17*.
O=c1c2cc(-c3ccccc3)sc2nc2n1CCC2 was read as Shiga inhibitor 103* and CHX counter 47*.
For COc1ccc(C(=O)N/N=C/c2ccc3cccc(O)c3n2)cc1 the results were LASV entry inh -17%[46.1 µM], Marburg entry inh inconclusive, Shiga inhibitor 22 and CHX counter 11.
For O=c1oc(-c2ccc([N+](=O)[O-])cc2)nc2ccc(O)cc12 the results were LASV entry inh 3%, Marburg entry inh 4%[46.1 µM], Shiga inhibitor 3 and CHX counter 17.
O=C(c1ccc2c(c1)OCO2)N1CCCCC1 was read as Shiga inhibitor -2 and CHX counter 7.
For O=C(CCSc1ccc(Cl)cc1)NCc1ccccn1 the results were LASV entry inh -1%, Marburg entry inh -2%, Shiga inhibitor 23 and CHX counter 13*.
`O=C(O)c1cccc(S(=O)(=O)N2CCN(Cc3ccc4c(c3)OCO4)CC2)c1` gave LASV entry inh 2%[46.1 µM], Marburg entry inh 3%[46.1 µM], Shiga inhibitor -21 and CHX counter -2.
CCCOC1CCCN(C(=O)c2ccc(OC3CCN(C(=O)CCOC)CC3)cc2)C1 (stereo unspecified) was read as LASV entry inh 20%, Marburg entry inh 5%, Shiga inhibitor 52 and CHX counter 16*.
C[C@@]12C(=O)N(CC3CC3)CC(=O)N1[C@H](C1CC1)[C@@H]1C(=O)N(c3ccccc3)C(=O)[C@@H]12 was read as Shiga inhibitor -4 and CHX counter -2.
For Cc1ccc2occ(CC(=O)N(Cc3ccccc3Cl)C3CCS(=O)(=O)C3)c2c1 (stereo unspecified) the results were LASV entry inh -24%[46.1 µM] and Marburg entry inh -3%[46.1 µM].
Screening CCOc1ccc(NC(=O)c2nsc(Cl)c2Cl)cc1 returned LASV entry inh inconclusive, Marburg entry inh inconclusive, Shiga inhibitor 94* and CHX counter 40*.
Cc1[nH]c2ccccc2c1/C=C(\C#N)C(=O)NC(C)c1ccccc1 (stereo unspecified) was read as LASV entry inh -3%, Marburg entry inh -23%, Shiga inhibitor -5 and CHX counter -3.
For CCCSc1nc2c(cnn2-c2ccccc2)c(=O)n1N the results were LASV entry inh 8.9µM*, Marburg entry inh inconclusive, Shiga inhibitor 50* and CHX counter 43*.
Cc1ccc(C)c(C(=O)COC(=O)CCN2C(=O)C3C4CCC(C4)C3C2=O)c1 (stereo unspecified) was read as LASV entry inh 0%, Marburg entry inh 8%, Shiga inhibitor -4 and CHX counter 17.
For Cc1cccc(NC(=S)N/C(=N/S(=O)(=O)c2ccccc2)c2ccccc2)c1 the results were LASV entry inh inconclusive, Marburg entry inh 13%, Shiga inhibitor 18* and CHX counter 44*.
CCOc1ncccc1C(=O)OCC(=O)c1ccc(OC)c(OC)c1 was read as LASV entry inh 19%[46.1 µM], Marburg entry inh 25%[46.1 µM], Shiga inhibitor -1 and CHX counter 14.
`COc1ccc(NC(=O)c2ccc(NC(=O)COC(=O)CC(NC(=O)c3ccccc3Cl)c3ccccc3)cc2)cc1` (stereo unspecified) gave LASV entry inh inconclusive, Marburg entry inh -11%, Shiga inhibitor 49 and CHX counter 22*.
COC(=O)c1ccc(C(=O)OC)c(NC(=O)C2CC(=O)N(C3CCCC3)C2)c1 (stereo unspecified) was read as LASV entry inh -30% and Marburg entry inh 6%[46.1 µM].
`S=C(Nc1ccccc1)N1CCOCCOCCN(C(=S)Nc2ccccc2)CCOCCOCC1` gave LASV entry inh 17%, Marburg entry inh 5.6µM*, Shiga inhibitor -3 and CHX counter -2.
Cc1ccc(C(=O)N/N=C/c2c[nH]c3ccccc23)o1 was read as LASV entry inh -29%[46.1 µM], Marburg entry inh inconclusive, Shiga inhibitor 74* and CHX counter 23*.
COc1ccc(Br)cc1CNC(=O)Nc1cccs1 was read as LASV entry inh 1%, Marburg entry inh inconclusive, Shiga inhibitor -4 and CHX counter -1.
`CCN1C(=O)[C@@H]2[C@H]3[C@H](O)[C@H](O)CC(=NOCC[C@@H]4C=C[C@H](OC(C)=O)[C@@H](COC(C)=O)O4)[C@@H]3CC[C@H]2C1=O` gave Marburg entry inh -15%[14.2 µM].
Screening COc1cccc(/C=N/NC(=O)CNC(=O)CCc2ccccc2)c1O returned Shiga inhibitor 66* and CHX counter 30*.
Screening CC1(c2ccc(Cl)cc2Cl)OCC(Cn2ccnc2)O1 (stereo unspecified) returned LASV entry inh -16%, Marburg entry inh -12%, Shiga inhibitor -18 and CHX counter -2.
`O=C1c2ccccc2NC(c2ccccc2O)N1c1ccc(F)cc1` (stereo unspecified) gave LASV entry inh inconclusive, Marburg entry inh inconclusive, Shiga inhibitor 56* and CHX counter 67*.
For Fc1ccc(-c2ncn(C3CCNCC3)c2-c2ccnc(Oc3ccc(Oc4ccccc4)cc3)n2)cc1 the results were LASV entry inh 13µM*.
Screening NC(=O)c1ccsc1NC(=O)c1cc(=O)c2ccccc2o1 returned LASV entry inh inconclusive, Marburg entry inh inconclusive, Shiga inhibitor 38 and CHX counter 44*.
For O=C(CSc1nnc(CNC(=O)c2ccccc2F)o1)NC1CCCCC1 the results were LASV entry inh -1%[46.1 µM], Marburg entry inh inconclusive, Shiga inhibitor -3 and CHX counter 2.
OCc1nc2c(ccc3ccccc32)[nH]1 was read as LASV entry inh inconclusive, Marburg entry inh inconclusive, Shiga inhibitor 10 and CHX counter 12*.
For Cc1cc(NC(=O)NCc2ccccc2)c(=O)n(Cc2ccccc2F)c1 the results were Shiga inhibitor -5 and CHX counter 2.
Screening COC(=O)CCSCc1cn2cc(Cl)ccc2n1 returned LASV entry inh 6%, Marburg entry inh 15%, Shiga inhibitor 23 and CHX counter 16*.
`Cc1ccc(NCc2ccc(O)c3ncccc23)cc1` gave LASV entry inh inconclusive, Marburg entry inh inconclusive, Shiga inhibitor 18 and CHX counter 16*.
For COc1cc(C=O)ccc1OCc1cccc(Br)c1 the results were LASV entry inh 1%, Marburg entry inh inconclusive, Shiga inhibitor 70* and CHX counter 47*.
